# Results taken from the supplement of paper PMC3334620.
# In all, about 33,000 sequences were measured (“E-score (-0.5 to 0.5)”: median about -0.035, highest 2% from about 0.34 on). For the sample, the highest values were picked, then their nearest neighbours and some sequences at random.
# Target: T1, Mot3 (UniProt P54785)
# T1 sequence: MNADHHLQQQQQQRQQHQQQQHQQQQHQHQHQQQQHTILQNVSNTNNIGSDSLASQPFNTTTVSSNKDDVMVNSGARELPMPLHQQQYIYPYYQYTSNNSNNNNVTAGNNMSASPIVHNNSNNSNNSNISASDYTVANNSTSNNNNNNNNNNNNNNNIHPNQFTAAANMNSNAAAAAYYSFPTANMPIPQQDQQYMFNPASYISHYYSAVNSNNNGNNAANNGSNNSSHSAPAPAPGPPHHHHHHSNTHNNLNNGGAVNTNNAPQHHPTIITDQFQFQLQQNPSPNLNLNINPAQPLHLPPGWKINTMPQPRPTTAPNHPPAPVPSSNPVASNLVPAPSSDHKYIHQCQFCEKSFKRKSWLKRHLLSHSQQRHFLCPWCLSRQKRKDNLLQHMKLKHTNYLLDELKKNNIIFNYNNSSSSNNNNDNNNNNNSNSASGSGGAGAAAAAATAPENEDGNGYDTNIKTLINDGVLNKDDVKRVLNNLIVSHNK
# Test: PBM E-score (8-mer binding enrichment) (E-score (-0.5 to 0.5)); higher = stronger / more preferred TF binding
# Conditions: protein concentration: 200 nM; construct: GST-full length
# Outline: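 Detection of bound protein used fluorescent anti-GST, with scans normalised by masliner. The proteins were GST-tagged yeast transcription factors applied at about 100-200 nM to universal all-10-mer Agilent arrays made double-stranded by primer extension. Each ungapped eight-base word, pooled with its reverse complement, was scored with an E-score from the Universal PBM Analysis Suite.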
row,Sequence,PBM E-score
1,CAACAGTC,-0.167
2,TAAGGATA,-0.102
3,TATAGGGA,-0.0815
4,GGAAGGCC,-0.214
5,GCCAGGAA,0.124
6,ATAGGAAA,0.429
7,ATCCGGTG,0.0537
8,ACAGGTAG,-0.0129
9,AAGCCTTA,-0.147
10,TCAAGACA,-0.0248
11,ACTTTACA,0.313
12,AGCAGGAC,-0.096
13,CCTGCAGC,0.0434
14,CAACAGGC,0.377
15,AAAGGCAT,0.39
16,GTGGCGCA,-0.0264
17,ACCTCTTG,-0.0648
18,ATAGGTAA,0.356
19,ATTAGCCA,-0.147
20,GGTAGGCA,0.473
21,ACAGGCAT,0.409
22,CACCAGAG,-0.0278
23,CAAAGAAC,0.197
24,CGCTGGTC,-0.275
25,GAAAGGGA,0.0421

row,Sequence,PBM E-score
1,GACTAATC,-0.182
2,ACACTGAT,-0.138
3,ACACAGGG,0.213
4,CCAGACGG,-0.383
5,TCTATTCA,0.165
6,ACGGAACC,0.0959
7,AATAGGCC,-0.0184
8,CAACCAGA,0.0325
9,ATACATAT,0.359
10,AATACACC,0.271
11,TGAGGAAA,0.0921
12,ATGCGTAA,0.32
13,GTTCCTAA,0.431
14,CGTGTTTC,0.106
15,AGGTGTGC,0.0416
16,CTTAGAAG,-0.209
17,AGGAAAGG,0.371
18,AAATGCAC,0.0764
19,AGGTGTAG,0.0602
20,CGCACGGA,-0.207
21,TACAGTCA,0.191
22,CAAAGGCC,-0.151
23,GGCCTAAA,0.0327
24,CTCTGTAC,0.0774
25,TCTTTACA,0.389

row,Sequence,PBM E-score
1,GATTAACA,0.338
2,ACCTTAAA,-0.092
3,GTCTGCAA,-0.0815
4,TAAGGTGA,-0.0657
5,GCGTGTAC,0.337
6,CAAGGAAC,0.43
7,ATGTAGAA,0.359
8,CTAACTCC,-0.141
9,TAAAGTCA,0.0168
10,CCGACCAC,-0.189
11,CGGATCAC,-0.00917
12,GATGTTTA,0.125
13,CCAACTCC,-0.135
14,GTGACACA,0.0545
15,ATGTAACG,0.268
16,AAACCTCG,-0.21
17,CATTACAC,0.384
18,CTCACGAG,-0.266
19,ACACGGTC,0.349
20,AGAAGTGG,-0.199
21,AGGGTCCA,-0.297
22,TACATAGA,0.357
23,TAGGCAAA,0.48
24,TAAAGGTA,0.382
25,CCATGTAG,0.346

row,Sequence,PBM E-score
1,GGCCGAAA,-0.186
2,GTCATGGA,-0.179
3,CCCTTGCG,-0.214
4,ACATGACA,0.343
5,ACGTAATA,0.35
6,GAACATGA,0.238
7,CCTACTCA,-0.046
8,GATGGAAC,-0.0944
9,GAAAGGAA,0.29
10,ACAGGCCT,0.00325
11,CGGGTACC,0.0123
12,ATTCCATG,0.0576
13,TAAAAGCA,-0.123
14,TGGCACAA,-0.0932
15,CCGAGACG,-0.0781
16,CAACATAA,0.289
17,ATTGGCCG,-0.176
18,CTACACTC,0.0954
19,GGTAGGAC,-0.172
20,TCCGTTCA,-0.194
21,AACATGCA,0.324
22,AGTACACA,0.313
23,ATCAATAA,0.0626
24,CTAGGAAA,0.246
25,CATGTTAG,0.332

row,Sequence,PBM E-score
1,GTCGAGCA,-0.114
2,ACATAGGC,0.373
3,CTAACCCA,-0.0185
4,TATTACAA,0.297
5,CGATACTC,-0.259
6,CCCTACAG,-0.128
7,AAGAACGC,0.0817
8,TCAGACCA,-0.201
9,GCCGTTAC,-0.13
10,CGACAGTA,-0.196
11,CTTTCCTC,0.0989
12,ACAGCTGT,-0.0347
13,ACCGTGCC,0.336
14,TATCGGCA,-0.0281
15,ATGTAAGA,0.309
16,ACACAGCG,0.318
17,AGGCAATG,0.476
18,AATTGCCG,-0.145
19,AATGTTGT,0.223
20,AGTTAGAG,-0.21
21,AGCGTTTC,0.127
22,CGGGCACG,0.263
23,CCTATGCC,-0.0577
24,CTTGGATA,-0.039
25,GCGTGTGA,0.177

row,Sequence,PBM E-score
1,AACCATCT,-0.143
2,GCTAACTA,0.00452
3,ATACAGAT,0.0248
4,ATGAGGCC,-0.174
5,AGGTACGC,0.444
6,CTAGGCAG,-0.0742
7,CCCGACGC,-0.262
8,GTATGTAA,0.404
9,AGAGAATC,-0.0691
10,GGGCGTAA,0.135
11,CCCGAAGG,-0.0155
12,AAATACAC,0.37
13,ACAGGAAC,0.466
14,ATGCCTAA,0.278
15,AAGGTAGA,-0.0631
16,CCAGGAGC,-0.247
17,CCCGGTCG,-0.273
18,CACACGAA,0.165
19,AAGGAACT,0.416
20,CTCTTTAC,0.177
21,AACACGGT,0.353
22,ATCATCTG,-0.0881
23,GTTAGCCA,-0.136
24,CAAGGCCC,0.0163
25,CCATGTCG,0.247

row,Sequence,PBM E-score
1,CTGTGTGA,0.181
2,AAGTCCGT,-0.0474
3,CTTGTGTA,0.333
4,CCCTTAAA,-0.00813
5,TGAAGGAA,0.434
6,AGGCACAA,0.489
7,CGGCCTGC,-0.212
8,AAGATTGT,0.126
9,GGGAGGTA,0.0239
10,GTATGTGA,0.0776
11,CGTGTTGC,0.242
12,GCACTCCC,-0.112
13,GGAAACGA,0.0799
14,CCAACTAA,0.0699
15,AAAGGAGA,-0.0548
16,CCATTACA,0.337
17,AAGGCACA,0.492
18,AAAGCGTG,0.0569
19,AGTGCCTA,0.484
20,CGAATTCG,-0.137
21,CAGCCCGG,-0.239
22,ATGTAAAC,0.414
23,ACACCCCG,-0.336
24,ACCCGTGC,-0.0819
